Assay results taken from the OligoGym collection.

These sequences were tested against F2R (assay: pooled miR-30 sensor sort-seq; sequence = guide strand). Conditions: shRNA.
Further: reference of the scale not given here.

Row | Sequence | sensor-assay potency score (higher = more potent)
1 | TAAACTTTTCTTTTTAACCTCC | 0.474
2 | TTTCATGGTCATTACCTCCTAG | 0.0335
3 | TAATAACTTAAACCTTGCCGTC | -1.01
4 | ATAGACACATAACAGACCGTGG | -0.63
5 | TTGGCTTATGTGTACAGTGTGT | -0.314
6 | TTATTCAGGTTACTAGAGCAGG | -0.622
7 | TAGTACTAAGTCTTACCTCTTA | -0.241
8 | TTAATAACTTAAACCTTGCCGT | 0.203
9 | TTCAGGGCTAAACTCTACCAAC | -1.3
10 | TATCACATTCTGCTTTGCCAGT | -0.848
11 | ACAAACAGCACATCTGCCGTGG | -0.289
12 | TTACTTGCCATCAACTGCCCAC | -0.043

What follows are sequences tested against FABP1 in the same assay as above. Conditions: shRNA.

Row | Sequence | sensor-assay potency score (higher = more potent)
13 | AACCACTGTCTTGACTTTCTCC | -0.372
14 | TTTTGGATCACTTTGGACCCAG | -0.408
15 | TTTTTGAAAGTTGTCACCAGTT | -0.333
16 | TTGAGTTCGGTCACAGACTTGA | -0.0189
17 | TGAACCACTGTCTTGACTTTCT | -0.394
18 | TCCAACTGAACCACTGTCTTGA | -0.148
19 | TATTGTCACCTTCCAACTGAAC | -1.49
20 | TCGTTTTGGATCACTTTGGACC | -1.43
21 | TTCCTGGCTCTGCAGTTGGTAC | -1.83
22 | TTTTGAAAGTTGTCACCAGTTT | -0.569
23 | TTCCAACTGAACCACTGTCTTG | -1.23
24 | TTTATTGTCACCTTCCAACTGA | 0.758
25 | TTTCCTGGCTCTGCAGTTGGTA | -0.913
26 | TTATTGTCACCTTCCAACTGAA | -0.686
27 | TTGAAGACAATGTCACCCAATG | -1.17
28 | ATTCTCTTGAAGACAATGTCAC | -0.0218
29 | ACTGTCTTGACTTTCTCCCCTG | -0.45
30 | TTTGGATCACTTTGGACCCAGC | -1.41
31 | TGAACTTGAAGTGCTTCCCATT | -0.823
32 | TCTTGAAGACAATGTCACCCAA | 0.0461
33 | TTGTCTCCAGCTCACATTCCTC | -1.37
34 | TTCCGGCAGACCGATTGCCTTC | -1.36
35 | TTTGAAAGTTGTCACCAGTTTA | -0.997

What follows are sequences tested against FABP9 in the same assay as above. Conditions: shRNA.

Row | Sequence | sensor-assay potency score (higher = more potent)
36 | TTGATTGTTGTCTCTTTGCCAA | -0.728
37 | AACACTAATAGTTACTGTCGGT | -0.48
38 | TATGGTGCTCTTTACTTTCCGG | -0.345
39 | TGTCCTGGAAAGAACTTTCTGT | -0.208
40 | TTTCTTTTGATTGTTGTCTCTT | 0.171
